Only some compounds are listed: those with a hit (about 3% of all), similar ones and a draw of the others.
SKOV3 invasion: Primary qHTS assay for Inhibitors of ovarian cancer metastasis using an organotypic tumor microenvironment (TME) model; SKOV3ip1-GFP adhesion/invasion on 3D omental model, fluorescence; Potency, µM (doses to about 45.8 µM), for inactives: top-dose activity change, negative = inhibition, usual class: inhibitors; 46,000 tested, 0.1% active;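 note: plate controls were DMSO wells for no effect and tomatine positive control wells for full effect; nearly all actives have a fitted effect of over 65% in size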
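Primary human omental fibroblast/mesothelial 3D culture pre-formed 48 h. SKOV3ip1-GFP cells added with compounds (0.36-46 umol/L), incubated 2 h RT/16 h 37 C, fixed; GFP cells quantified at 488/509 nm.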
PMP22 txn prim: Cell-based coincidence reporter assay to measure PMP22 gene transcription in S16 Pmp22-F2sN cells - Primary screen | S16 Pmp22-F2sN Schwann cells, FLuc/NLuc coincidence luminescence, 24 h | Potency, µM (doses to about 57.5 µM), without a hit: top-dose activity change, negative = inhibition, actives largely listed as inhibitors | 43,000 tested, 2% active | AID 1508649, 2021; active = clear falling dose curves in both reporters; inconclusive = both reporters move, but less clearly or upward; inactive = either reporter flat; the % is the NLuc reporter signal
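S16(c9) Schwann cells with FLuc/NLuc coincidence reporter in the Pmp22 3' UTR; compounds pin-transferred, 24 h at 37C. Dual-luciferase read: FLuc first, then NLuc after Stop&Glo, each 10 min at room temperature.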
S16 F2sN tox: Cell viability qHTS assay in S16 Pmp22-F2sN cells; S16 Pmp22-F2sN Schwann cells (luciferase reporters placed in the Pmp22 gene) viability, CellTiter-Glo, 24 h; Potency, µM (doses to about 57.5 µM), inactives show top-dose activity change, negative = cytotoxicity, hits mostly cytotoxic; 43,000 tested, 0.48% active; AID 1508642, 2021; note: nearly all actives have a fitted effect of over 65% in size
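CellTiter-Glo counter-screen, qHTS, 1536-well. Cells: S16(c9) Pmp22-F2sN, 500-1,000/well in DMEM + 10% FBS. Cpd 23 nL pin transfer, 24 h, 37C/5% CO2. Read: luminescence, CCD imager.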
mTORC1 inh: Acumen qHTS Assay for Inhibitors of the mTORC1 Signaling Pathway in MEF (Tsc2-/-, p53-/-) Cells: Sytravon. Tsc2-/- p53-/- MEF, phospho-rpS6 immunofluorescence/PI, 24 h. Potency, µM (doses to about 38.3 µM), without a hit: at the highest dose activity change, negative = inhibition, usual class: inhibitors. 44,000 tested, 0.78% active;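 note: plate controls were DMSO for no effect and rapamycin for full effect; nearly all actives have a fitted effect of over 50% in size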
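Compounds act on Tsc2-/-, p53-/- fibroblasts carrying an empty vector for 24 h before fixation and dual staining for phospho-S6 and DNA (propidium iodide). Values are percentages of cells above a rapamycin-defined pS6/PI threshold.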
p53null 39C tox: qHTS Screen for Compounds that Selectively Target Cancer Cells with p53 Mutations: Cytotoxicity of p53 Null Cells at the Nonpermissive Temperature. H1299 p53-null (neo) cells, 39C, ATPlite viability, 24 h. Potency, µM (doses to about 46.1 µM), for inactives: at the top dose activity, negative = cell killing, actives largely listed as cytotoxic. 55,000 tested, 0.97% active;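 note: 0% = DMSO only and -100% = full killing by 100 µM tamoxifen; nearly all actives have a fitted effect of over 50% in size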
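H1299 lung cancer cells, p53-null (H1299-neo) or expressing p53 A138V (H1299-p53A138V), were plated overnight at 37C, then exposed to compounds at up to 46 uM for 24 hr at 39C. Viability was read by ATP-based luminescence.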
p53null 32C kill: qHTS Screen for Compounds that Selectively Target Cancer Cells with p53 Mutations: Cytotoxicity of p53 Null Cells at the Permissive Temperature; H1299-neo p53 null cells, ATP luminescence, 24 h, 32C; Potency, µM (top dose mostly 46.1 µM), inactives show at the top dose activity change, negative = cytotoxicity, hits mostly cytotoxic; 55,000 tested, 0.62% active;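 note: 0% = DMSO only and -100% = full killing by 100 µM tamoxifen; nearly all actives have a fitted effect of over 55% in size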
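Overnight 37C seeding (600 cells/well) of H1299-neo preceded a 24 hr, 32C exposure to compounds up to 46 uM. ATP levels, read by luminescence after 20 min at RT, indicated surviving cells.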
* = called active by the depositor. Unless noted, calls come from the whole dose curve; as a rule, active = well fitted curve in the direction sought with a large enough effect; inconclusive = small, poorly fitted or top-dose-only effect, or another doubt; inactive = no such curve, though single readings can be large; an effect the other way counts as inactive or inconclusive. Unless noted, % is set by controls: 0 for no effect and ±100 for the full control effect; potency is the fitted concentration of half-maximal effect.

COc1ccc(Cl)cc1C1CC(=O)Nc2cc3c(cc21)OCCO3 (stereo unspecified) was read as SKOV3 invasion -8%, PMP22 txn prim 2.5µM*, S16 F2sN tox inconclusive, mTORC1 inh inconclusive, p53null 39C tox inconclusive and p53null 32C kill 8%.
`CC(C)c1ccc(C2=CC(c3cccc(Cl)c3)n3ncnc3N2)cc1` (stereo unspecified) gave SKOV3 invasion -17%, PMP22 txn prim inconclusive, S16 F2sN tox inconclusive, mTORC1 inh -1%, p53null 39C tox 7% and p53null 32C kill 8%.
Cc1ccc(S(=O)(=O)Nc2cc(Cl)ccc2C(=O)Nc2nc(-c3ccccc3)cs2)cc1 was read as SKOV3 invasion 4%.
`O=C(N[C@@H](c1ccccc1)[C@@H]1CCCCN1)c1cccc(C(F)(F)F)c1Cl` gave SKOV3 invasion 4%.
`Cc1ccc(C)c(CN2C(=O)C(=O)c3ccccc32)c1` gave SKOV3 invasion 1%, PMP22 txn prim inconclusive, S16 F2sN tox inconclusive, mTORC1 inh 2.9µM*, p53null 39C tox -8% and p53null 32C kill 1%.
Screening Cc1cccc(NC(=O)c2c(NC(=O)C(F)(F)F)sc3c2CCCCC3)c1 returned SKOV3 invasion inconclusive, PMP22 txn prim 10µM*, S16 F2sN tox inconclusive, mTORC1 inh -13%, p53null 39C tox inconclusive and p53null 32C kill -8%.
For COc1ccc2c(c1)Cc1sc(NC(=O)c3cccc(Cl)c3)nc1-2 the results were SKOV3 invasion 1%, PMP22 txn prim -28%, S16 F2sN tox inconclusive, mTORC1 inh -9%, p53null 39C tox 5% and p53null 32C kill 16µM*.
For CC(C)(N)C(=O)N[C@H](COCc1ccccc1)C(=O)N1CCC2(CC1)CN(S(C)(=O)=O)c1ccccc12 the results were SKOV3 invasion 24%.
For CCOC(=O)c1cccc(NC(=O)c2ccc3c(Cl)c4c(nc3c2)CCC4)c1 the results were SKOV3 invasion -4%, PMP22 txn prim -13%, S16 F2sN tox 4%, mTORC1 inh inconclusive, p53null 39C tox 0.4µM* and p53null 32C kill inconclusive.
Screening Nc1nccc(-c2ccc3noc(-c4ccc(Cl)cc4)c3c2)n1 returned SKOV3 invasion -13%.
`CCCCN1C(C(=O)c2ccccc2)=C(OC(=O)CC)c2ccccc2S1(=O)=O` gave SKOV3 invasion -20%, PMP22 txn prim inconclusive, S16 F2sN tox -28%, mTORC1 inh inconclusive, p53null 39C tox inconclusive and p53null 32C kill 13µM*.
`COC(=O)c1ccc(Nc2nc(-c3ccc(C)cc3)nc3ccccc23)cc1` gave SKOV3 invasion 27%, PMP22 txn prim -31%, S16 F2sN tox 2%, mTORC1 inh -6%, p53null 39C tox 16µM* and p53null 32C kill inconclusive.
For O=C(C=CC=Cc1ccc2c(c1)OCO2)N1CCCCC1 the results were SKOV3 invasion -25%.
`Cc1cc(Br)ccc1NC(=O)C1CCCN(S(=O)(=O)c2cccc3nonc23)C1` (stereo unspecified) gave SKOV3 invasion inactive, PMP22 txn prim inconclusive, S16 F2sN tox 13%, mTORC1 inh -16%, p53null 39C tox -21% and p53null 32C kill -7%.
Screening Cc1cc(=O)n2nc(N3CCC(C(=O)Nc4ccc(Br)c(C)c4)CC3)sc2n1 returned SKOV3 invasion inactive, PMP22 txn prim 15µM*, S16 F2sN tox 1%, mTORC1 inh -2%, p53null 39C tox -6% and p53null 32C kill 9%.
`O=C(Nc1ccc(Cl)cc1)N1CCC(c2ccccc2)C1` (stereo unspecified) gave SKOV3 invasion -2%, PMP22 txn prim -17%, S16 F2sN tox -16%, mTORC1 inh -5%, p53null 39C tox inconclusive and p53null 32C kill 4µM*.
CCc1ccc(C(=O)NC(=S)Nc2ccc3c(c2)OCCO3)cc1 was read as p53null 32C kill -23%.
Screening Cc1ccc(CNC(=O)c2ccc(Cn3c(=O)c4ccccc4n(CC(=O)Nc4ccc(C)cc4)c3=O)cc2)cc1 returned SKOV3 invasion 11%, PMP22 txn prim inconclusive, S16 F2sN tox inconclusive, mTORC1 inh 8%, p53null 39C tox -16% and p53null 32C kill -6%.
Screening Cc1ccccc1NC(=O)c1c(NC(=O)C(F)(F)F)sc2c1CCCCC2 returned SKOV3 invasion inactive, PMP22 txn prim 12µM*, S16 F2sN tox inconclusive, mTORC1 inh 7%, p53null 39C tox inconclusive and p53null 32C kill inconclusive.
Cc1ccc(C)c(NC(=O)CSc2nnc3[nH]c(=O)cc(-c4ccccc4)n23)c1 was read as SKOV3 invasion 2%, PMP22 txn prim inconclusive, S16 F2sN tox -14%, mTORC1 inh 0%, p53null 39C tox inconclusive and p53null 32C kill 1.6µM*.
Screening CC(C)c1ccc(C2=CC(c3cccc(Cl)c3)n3c(nc4ccccc43)N2)cc1 (stereo unspecified) returned SKOV3 invasion -10%, PMP22 txn prim inconclusive, S16 F2sN tox -19%, mTORC1 inh -4%, p53null 39C tox inconclusive and p53null 32C kill 22µM*.
Nc1ccc(C(=O)c2cc3c(ccc4ccccc43)[nH]2)cc1 was read as SKOV3 invasion -10%.
Screening Cc1ccc(NC(=O)Cn2cc(C(=O)C3CCCCC3)c3ccccc32)c(C)c1 returned SKOV3 invasion 4%, PMP22 txn prim inconclusive, S16 F2sN tox -27%, mTORC1 inh 1%, p53null 39C tox -14% and p53null 32C kill 9%.
Screening COc1cc(OC)cc(C(=O)Nc2ccc3nc4c(c(Nc5ccc(OC)c(OC)c5)c3c2)CCCC4)c1 returned SKOV3 invasion inconclusive, PMP22 txn prim inconclusive, S16 F2sN tox inconclusive, mTORC1 inh 0%, p53null 39C tox inconclusive and p53null 32C kill inconclusive.
OC[C@H]1O[C@@H](n2cnc3c2NC=NC[C@@H]3O)C[C@H]1O was read as SKOV3 invasion 5%.
`COc1ccc(Oc2nc3c(C)cccn3c(=O)c2/C=C(\C#N)c2nc3ccccc3[nH]2)cc1` gave SKOV3 invasion 3%, PMP22 txn prim 7%, S16 F2sN tox -3%, mTORC1 inh 13µM*, p53null 39C tox -21% and p53null 32C kill 2%.
`CCOC(=O)[C@@H](N)Cc1ccc(-c2cc(O[C@H](c3ccc(Cl)cc3-n3ccc(C)n3)C(F)(F)F)nc(N)n2)cc1` gave SKOV3 invasion -12%.
`CCOc1ccc(Cn2c(CNS(=O)(=O)c3cccc(Cl)c3)nc3cccnc32)cc1` gave SKOV3 invasion -6%, PMP22 txn prim -16%, S16 F2sN tox 6%, mTORC1 inh 0%, p53null 39C tox 14% and p53null 32C kill -3%.
`Cc1ccccc1CNC(=O)CCCn1c(=O)c2cccn2c2ccccc21` gave SKOV3 invasion inactive, PMP22 txn prim 16µM*, S16 F2sN tox -11%, mTORC1 inh -2%, p53null 39C tox 12% and p53null 32C kill -4%.
